Bioassay records as filed in PubChem.
This is a sample that favours compounds with a hit; in the whole collection about 19% have one here.
HT1080-NT tox = qHTS for induction of synthetic lethality in tumor cells producing 2HG: qHTS for the HT-1080-NT fibrosarcoma cell line; HT-1080-NT fibrosarcoma viability, CellTiter-Glo ATP luminescence, 48 h; Potency, µM (titrated, usually from 46.1 µM), inactives show top-dose activity, negative = less viability, actives largely listed as cytotoxic; actives 1.6% (n = 360,000);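 further: NT is the 2HG producing partner of a matched IDH1 knockdown line; potency means the concentration at half of the fitted maximal effect; 0% = DMSO-treated cells and -100% = media-only wells without cells; nearly all actives have a fitted effect of over 55% in size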
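750 cells/well, RPMI + 5% FBS; 2 h settle, compound pin-transfer, 48 h at 37 degrees C. CellTiter-Glo 10 min RT, luminescence. Normalized to DMSO and media-only wells.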
HT1080 IDH1KD tx = qHTS for induction of synthetic lethality in tumor cells producing 2HG: qHTS for the HT-1080-IDH1KD cell line; HT-1080 IDH1 knockdown viability, ATP luminescence, 48 h; Potency, µM (doses to about 46.1 µM), inactives show at the top dose activity, negative = toxicity, usual class: cytotoxic; actives 2% (n = 360,000); AID 686971, 2013;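 further: potency means the concentration at half of the fitted maximal effect; 0% = DMSO wells and -100% = cell-free medium wells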
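After a 2 h attachment period, IDH1KD HT-1080 cells took pin-transferred compound for 48 h at 37 °C; ATP-based luminescence after 10 min room-temperature reagent incubation reported viability.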
DT40 TDP1 CPT = qHTS for Inhibitors of human tyrosyl-DNA phosphodiesterase 1 (TDP1): qHTS in cells in presence of CPT; chicken DT40 Tdp1-/-;hTDP1 cells + 20 nM CPT, ATP luminescence, 48 h; Potency, µM (highest dose often 46.2 µM), inactives show top-dose activity change, negative = growth inhibition, hits mostly inhibitors; actives 12% (n = 420,000); further: potency means the concentration at half of the fitted maximal effect; nearly all actives have a fitted effect of over 55% in size
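Chicken DT40 Tdp1-/- cells complemented with human TDP1, 400 cells/well, exposed to compounds plus 20 nM camptothecin for at least 48 h at 37 C; viability read as ATP content by CellTiter-Glo luminescence.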
IL-1B inflam inh = qHTS for Inhibitors of Inflammasome Signaling: IL-1-beta AlphaLISA Primary Screen | THP-1 LPS/ATP IL-1B secretion, AlphaLISA, 16 h; active compounds read low | actives 4.7% (n = 360,000) | activity change, % at 57.5 µM; in the data active means activity change below about -50%; inconclusive means mostly about -30% to -49%
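THP-1 cells pretreated 1 hr with compounds (up to 57.5 uM final), then stimulated with LPS (250 ng/mL final) plus ATP (1.25 mM final); secreted IL-1B measured by AlphaLISA after 16 hr, decreased signal indicating inhibition.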
uPA generation = qHTS for Inhibitors of Cell Surface uPA Generation; cell surface uPA generation assay, qHTS; Potency, µM (highest dose often 38.3 µM), without a hit: at the highest dose activity change, negative = inhibition, usual class: inhibitors; actives 0.31% (n = 330,000); AID 540303, 2011; active means well fitted inhibition curve with a large enough effect; inconclusive means small, poorly fitted or top-dose-only effect; inactive means no such curve, though single readings can be large or run the other way; tested in mouse RAW 264.7 cells; further: potency means the concentration at half of the fitted maximal effect; nearly all actives have a fitted effect of over 55% in size
DT40 TDP1 no CPT = qHTS for Inhibitors of human tyrosyl-DNA phosphodiesterase 1 (TDP1): qHTS in cells in absence of CPT; DT40 Tdp1-/- hTDP1 cells, no CPT, ATP luminescence, 48 h; actives 15% (n = 420,000); Potency, µM (top dose mostly 46.2 µM), for the others: at the highest dose activity change, negative = growth inhibition, most hits filed as inhibitors; AID 686978, 2013; further: potency means the concentration at half of the fitted maximal effect; nearly all actives have a fitted effect of over 55% in size
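Seeded 400 DT40-hTDP1 cells/well (vehicle DMSO, no 20 nM CPT); pinned compounds; ≥48 hr at 37 °C; CellTiter-Glo luminescence as viability measure.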
The depositor's hits bear a star; ? = inconclusive; · = no result given; ! = not confirmed by another sample; [ ] = another dose, or the depositor's remark. Unless noted, the call rests on the fitted dose curve; in most records, active means well fitted curve in the direction sought with a large enough effect; inconclusive means small, poorly fitted or top-dose-only effect, or another doubt; inactive means no such curve, though single readings can be large; an effect the other way counts as inactive or inconclusive. Unless noted, on the % scale 0 is the no-effect control and ±100 the full control effect.

SMILES	HT1080-NT tox	HT1080 IDH1KD tx	DT40 TDP1 CPT	IL-1B inflam inh	uPA generation	DT40 TDP1 no CPT
Cc1cc(C)c(C(=O)COC(=O)c2cc([N+](=O)[O-])ccc2N2CCOCC2)cc1C	9%	7%	?	0	1%	18µM*
O=C(CN(C(=O)CSc1nnc(COc2ccccc2)o1)c1ccc(F)cc1)NC1CCCC1	7%	-7%	?	-26	?	?
COC(CNC(=O)c1ccc2c(c1)ncn2C1CCCCCC1)OC	5%	4%	0%	14	6%	2%
Cc1onc(-c2c(F)cccc2Cl)c1C(=O)Nc1cccc2nsnc12	-30%	?	16µM*	?	·	3.7µM*
Cc1ccc(N(C)S(=O)(=O)c2cccc(C(=O)NC3CC(C)(C)NC(C)(C)C3)c2)cc1	?	-12%	?	-21	-8%	-23%
C=CCN1C(=O)C(CC(=O)O)SC1=Nc1ccc(C)cc1 (centres undefined)	3%	11%	0%	15	13%	14%
CCOc1ccc(/C=N/NC(=O)c2nnn(-c3nonc3N)c2-c2ccc(OCC)cc2)cc1	-2%	-2%	4%	23	0%	4%
COc1cc(-c2nnc(-c3cc(OC)c(OC)c(OC)c3)o2)cc(OC)c1OC	4%	-12%[9.24 µM]	1.8µM*	-2	0%	2.1µM*
O=C(Nc1cccc(S(=O)(=O)N2CCCC2)c1)c1ccc(Cl)nc1	?	6.5µM*	4.6µM*	7	-9%	5.8µM*
COc1ccc([C@@H]2Sc3ccccc3N(CCN(C)C)C(=O)[C@@H]2OC(C)=O)cc1	-9%	-11%	?	10	30%	27µM*!
CN(c1ccccc1)S(=O)(=O)c1cccc(NC(=O)c2ccncc2)c1	·	·	6.5µM*	5	-24%	8.2µM*
COc1ccccc1N1CCN(S(=O)(=O)CCNC(=O)c2ccco2)CC1	2%	5%	3%	2	·	-1%
COCC1CCCCC1OS(N)(=O)=O (centres undefined)	9%	7%	7%	0	6%	8%
COc1ccc(-c2cc(C(=O)Nc3ccc(O)cc3)c3ccccc3n2)cc1OC	?	-29%	10µM*	-25	-3%	1.5µM*
C=CCNc1nc(NCCOC)c2sc(-c3ccccc3)cc2n1	?	?	?	-113*	·	13µM*
Cc1cccc(N/C(N)=N/c2nc(C)cc(C)n2)c1	-16%	-15%	?	-109*	-2%	16µM*
O=C(COC(=O)c1ccc(Cl)nc1)Nc1ccc(S(=O)(=O)N2CCCC2)cc1	10%	5%	-13%	14	2%	0%
CCCN1CCC(C(=O)NC(c2ccc(F)cc2)c2ncccc2C)CC1 (centres undefined)	15%	1%	?	-5	·	-26%
O=C(NCc1cccs1)c1ccc(-c2ccc(F)c(F)c2)c2ccoc12	?	?	12µM*	·	·	10µM*
Cc1cc(S(=O)(=O)NCc2ccncc2)c(C)cc1Br	-27%	-19%	8.2µM*	0	?	5.8µM*
O=C1CCN(CCc2ccccc2)CCN1[C@H](CSc1ccccc1)c1ccccc1	-8%	3%	11µM*	25	-20%	11µM*
COc1ccc(S(=O)(=O)c2c(Nc3c(C)cccc3C)sc(C(=O)c3ccc4c(c3)OCO4)c2N)cc1	·	·	5.2µM*	·	·	2.9µM*
CC1C(=O)N(Cc2cn(Cc3ccco3)nn2)CCS(=O)(=O)N1Cc1ccc(-c2ccc(Cl)cc2)cc1 (centres undefined)	-19%	-26%	18µM*	-28	·	13µM*
CCC(C)C(NC(=O)c1ccccc1NC(=O)c1ccc(OC)cc1)C(=O)NCCCn1ccnc1 (centres undefined)	-1%	3%	6%	0	-1%	0%
COc1ccc(N2CCN(C(=O)CSc3ncnc4scc(-c5ccc(C)cc5)c34)CC2)cc1	-14%	-17%	?	-23	-6%	16µM*
FC(F)(F)c1cccc(Nc2c3c(nc4ccc(Cl)cc24)CCC3)c1	·	·	7.3µM*	·	·	6.5µM*
c1ccc(-c2cc3c(N4CCOCC4)ncnc3s2)cc1	?	?	16µM*	-62*	5%	15µM*
